Six1-Eya2 blk – Six1/Eya2 interaction inhibition; Q15475+O00167; AlphaScreen GST-Six1/His-Eya2 binding, biochemical; active compounds read low; activity change, % (no concentration beside the values); hit rate 0.56% among 360,000; in the data active means activity change below about -65%; inconclusive means mostly about -30% to -63%
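Compounds are tested against tagged Six1 and Eya2 proteins bridged by glutathione donor and nickel acceptor beads; after a one-hour incubation at 37 °C without light, AlphaScreen emission is recorded.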
TDP1 cell noCPT – qHTS for Inhibitors of human tyrosyl-DNA phosphodiesterase 1 (TDP1): qHTS in cells in absence of CPT | DT40 Tdp1-/- hTDP1 cells, no CPT, ATP luminescence, 48 h | Potency, µM (doses to about 46.2 µM), for the others: at the top dose activity change, negative = growth inhibition, usual class: inhibitors | hit rate 15% among 420,000 | AID 686978, 2013; further: potency means the concentration at half of the fitted maximal effect; nearly all actives have a fitted effect of over 55% in size
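Camptothecin absent (DMSO only). Human TDP1-complemented DT40 knockout cells, 400 cells/well, 37 °C for minimum 48 hr; ATP measured via CellTiter-Glo, 30 min dark incubation, luminescence.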
TDP1 block – blocks human tyrosyl-DNA phosphodiesterase 1. Potency, µM (highest dose often 130 µM), inactives show at the top dose activity change, negative = inhibition, actives largely listed as inhibitors. hit rate 0.28% among 350,000. recombinant TDP1, AlphaScreen DNA substrate cleavage; further: potency means the concentration at half of the fitted maximal effect; nearly all actives have a fitted effect of over 40% in size
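E. coli-derived human Tdp1, 1 nM final. Cpd preinc 15 min RT; substrate 15 nM final, 5 min RT; AS bead mix 10 ug/ml final, 10 min RT. Signal loss = tyrosine-FITC cleavage. No-enzyme wells = max signal.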
TDP1 cell CPT – growth inhibition of DT40 Tdp1-/-;hTDP1 cells with camptothecin (screen for TDP1 inhibitors); chicken DT40 Tdp1-/-;hTDP1 cells + 20 nM CPT, ATP luminescence, 48 h; AID 686979; Potency, µM (titrated, usually from 46.2 µM), for the others: top-dose activity change, negative = growth inhibition, usual class: inhibitors; hit rate 12% among 420,000; further: potency means the concentration at half of the fitted maximal effect; nearly all actives have a fitted effect of over 55% in size
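Chicken DT40 Tdp1-/- cells complemented with human TDP1, 400 cells/well, exposed to compounds plus 20 nM camptothecin for at least 48 h at 37 C; viability read as ATP content by CellTiter-Glo luminescence.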
IL-1B inflam inh – blocks inflammasome-driven IL-1 beta release; activity change, % at 57.5 µM; THP-1 LPS/ATP IL-1B secretion, AlphaLISA, 16 h; active compounds read low; hit rate 4.7% among 360,000; in the data active means activity change below about -50%; inconclusive means mostly about -30% to -49%
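THP-1 cells pretreated 1 hr with compounds (up to 57.5 uM final), then stimulated with LPS (250 ng/mL final) plus ATP (1.25 mM final); secreted IL-1B measured by AlphaLISA after 16 hr, decreased signal indicating inhibition.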
CtBP-E1A blk – CtBP/E1A binding inhibition; activity change, % (no concentration beside the values); AID 651724; hit rate 0.49% among 340,000; AlphaScreen GST-E1A/His-CtBP binding, 1536-well; active compounds read low; in the data active means activity change below about -65%; inconclusive means mostly about -30% to -63%
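In 5 uL wells, 23 nL compound meets equimolar GST-E1A and His-CtBP (5X stock 125 nM each) for 2 h, 37 °C. Beads (5X, 50 ug/mL) then 1 h, 37 °C, dark.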
The depositor's hits bear a star; ? = inconclusive; nt = no result shown; [ ] = another dose, or the depositor's remark. In the library only some 18% were active in any assay of this set; here they are far more common. Unless noted, the call rests on the fitted dose curve; in most records, active means well fitted curve in the direction sought with a large enough effect; inconclusive means small, poorly fitted or top-dose-only effect, or another doubt; inactive means no such curve, though single readings can be large; an effect the other way counts as inactive or inconclusive. On the % scale 0 is the no-effect control and ±100 the full control effect.

SMILES	Six1-Eya2 blk	TDP1 cell noCPT	TDP1 block	TDP1 cell CPT	IL-1B inflam inh	CtBP-E1A blk
O=C(Nc1cc(C(F)(F)F)ccc1N1CCCC1)c1ccc2c(c1)OCO2	-4	?	1%	-19%	-6	-4
COc1cc(=O)n2c(c1C(=O)NC(C)c1ccco1)CCN(Cc1ccccc1C(F)(F)F)CC2 (centres undefined)	nt	?	nt	-4%	nt	nt
Cc1ccc(C)c2c1sc(=NC(=O)CN1C(=O)CCC1=O)n2C	6	21µM*	6%	?	2	1
O=C(Nc1sc2c(c1C(=O)O)CCCCC2)c1ccco1	-1	?	0%	?	23	-4
Nc1cc(N)cc(Cc2ccccc2)c1	-24	-10%	nt	-13%	-16	-22
Cc1cccc(/C=C2/Sc3ccc(C(=O)N4CCOCC4)cc3NC2=O)c1	0	?	2%	?	-13	9
N#CC1(Cc2ccc([N+](=O)[O-])cc2)c2ccccc2C=CN1C(=O)c1ccccc1 (centres undefined)	2	15µM*	-3%	?	-20	-7
Cc1nnnn1/C(=C\c1ccccc1)C(=O)OCC(=O)N(C)C1CCS(=O)(=O)C1 (centres undefined)	2	-20%	1%	-13%	?	-3
N/N=C(\Cc1cscn1)c1ccc(O)cc1O	-6	?	8%	-8%	5	-5
CC(C)Nc1nc(Cl)nc(N(C#N)CN2C(=O)c3ccccc3S2(=O)=O)n1	1	18µM*	-1%	26µM*	?	nt
COc1cc2oc(=O)cc(-c3cccc(-c4ccc(C(C)=O)cc4)c3)c2c(OC)c1OC	nt	nt	3%	nt	nt	nt
O=S(=O)(NCCCN1CCOCC1)c1ccc(Cl)s1	2	23µM*	2%	?	2	9
CC(=O)n1cc(/C=N/NC(N)=S)c2ccccc21	-13	-102%	3%	?	-15	-22
CCc1cc(C(c2ccc(F)cc2)N2CCOCC2)c(NC(=O)c2ccccc2)s1 (centres undefined)	5	?	2%	?	?	-1
CCn1c(=S)sc2c(=O)n(CC(=O)Nc3cc(OC)ccc3OC)c(C)nc21	0	18µM*	5%	?	4	4
Cc1ccc(Nc2ccc(N3CCN(C(=O)c4ccc([N+](=O)[O-])cc4)CC3)nn2)cc1	nt	23µM*	8%	?	nt	nt
Cc1occc1C(=O)N/N=C/C1=C(N2CCOCC2)C(=C\c2ccc(Cl)cc2)/CC1	6	0.92µM*	3%	?	3	0
N#CC1=C(N)Oc2cc(N)ccc2C1C1CCCCC1 (centres undefined)	-2	21µM*	9%	?	?	-5
CCCS(=O)(=O)Nc1cc(-c2cn3cccc(C)c3n2)ccc1C	nt	18µM*	0%	?	nt	nt
O=C(c1cccs1)N1CCN=C1SCc1cccc(F)c1	19	?	-4%	-20%	?	3
Cn1cnc(S(=O)(=O)Nc2ccc(OC(F)F)cc2)c1	3	-1%	1%	6%	-2	0
COc1ccc(OC(=O)/C=C/c2ccc([N+](=O)[O-])cc2)cc1	-20	?	nt	-17%	22	-87*
CC(=O)c1ccc(N2C(=O)C3C(C2=O)C(C(=O)c2ccc(Cl)cc2)N2CCCC32)cc1 (centres undefined)	-9	10µM*	7%	8.2µM*	-109*	6
CC(C)c1c(C(=O)NCCN2CCOCC2)cnn1-c1nccc(-c2ccco2)n1	nt	-15%	nt	5%	nt	nt

Source: PubChem BioAssay
